Rows were chosen to be rich in hits. Some 12% of all compounds tested hit in one or more screens of this group.
HP1b binding inh – HTS for Inhibitors of HP1-beta Chromodomain Interactions with Methylated Histone Tails; Chromobox protein homolog 1 (Homo sapiens), P83916; AlphaScreen HP1-beta / biotin-H3K9me3 peptide binding; Potency, µM (doses to about 114 µM), usual class: inhibitors; hit rate 0.56% among 390,000; AID 540317, 2011; note: nearly all actives have a fitted effect of over 70% in size
Target sequence (P83916 whole entry, looked up): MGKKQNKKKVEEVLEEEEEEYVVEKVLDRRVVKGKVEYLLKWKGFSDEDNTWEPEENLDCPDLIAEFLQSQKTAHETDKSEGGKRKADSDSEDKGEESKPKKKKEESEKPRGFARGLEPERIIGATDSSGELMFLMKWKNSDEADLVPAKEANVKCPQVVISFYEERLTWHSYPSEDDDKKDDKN
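HP1-beta protein (50 nM final) preincubated 30 min at room temperature with biotinylated H3(1-18)K9me3 peptide (50 nM) in PBS pH 7.4, 0.01% Tween-20, then compound added for 30 min. AlphaScreen streptavidin donor/nickel chelate acceptor beads (10 ug/mL final), 30 min dark, luminescence read.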
L3MBTL1 block – qHTS Assay for the Inhibitors of L3MBTL1; Lethal(3)malignant brain tumor-like protein 1 (Homo sapiens), Q9Y468; hit rate 0.66% among 230,000; Potency, µM (titrated, usually from 57.1 µM), most hits filed as inhibitors; AlphaScreen L3MBTL1–H3K9me1 peptide binding; note: nearly all actives have a fitted effect of over 60% in size
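Displacement of a biotinylated histone H3(1-15) peptide monomethylated at Lys9 (75 nM) from L3MBTL1 (50 nM) was measured by AlphaScreen after a 30 min room-temperature compound incubation; cefsulodin titration served as intraplate control.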
BAZ2B block – qHTS Assay for Inhibitors of BAZ2B | AID 504333, 2011 | hit rate 4.4% among 360,000 | AlphaScreen BAZ2B-H3K14Ac peptide displacement | Potency, µM (top dose mostly 114 µM), usual class: inhibitors | Bromodomain adjacent to zinc finger domain protein 2B (Homo sapiens), Q9UIF8; note: nearly all actives have a fitted effect of over 60% in size
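BAZ2B (50 nM) with biotin-H3(5-23)K14Ac peptide (50 nM) in PBS pH 7.4, 0.01% Tween-20, preformed 30 min, then compound 30 min at room temperature; top concentration 110uM. AlphaScreen streptavidin donor/nickel chelate acceptor beads (10 ug/mL final), 20 min dark, signal read.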
JMJD2A Tudor – qHTS Assay for Inhibitors of JMJD2A-Tudor Domain | Lysine-specific demethylase 4A (Homo sapiens), O75164 | AlphaScreen JMJD2A-Tudor / H3K4me3 peptide binding | Potency, µM (highest dose often 114 µM), hits mostly inhibitors | hit rate 4.4% among 390,000 | AID 504339, 2011; note: nearly all actives have a fitted effect of over 50% in size
Sfp inh – qHTS Assay for Inhibitors of Bacillus subtilis Sfp phosphopantetheinyl transferase (PPTase). 4'-phosphopantetheinyl transferase ffp (Bacillus subtilis), Q9F4F7. Biochemical Sfp PPTase activity, qHTS. Potency, µM, actives largely listed as inhibitors. hit rate 3.5% among 310,000;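 note: the enzyme is Sfp with the accession as filed and its product quenches rhodamine fluorescence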
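Fluorescence-quenching assay: 15 nM Sfp-PPTase preincubated 15 min at room temperature with compound, then 5 uM rhodamine-CoA and 12.5 uM BHQ-2-labelled YbbR peptide added. Fluorescence (ex 525/em 598 nm) read at start and after 30 min; difference gives rate.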
G9a inh – qHTS Assay for Inhibitors of Histone Lysine Methyltransferase G9a | hit rate 8.8% among 350,000 | Potency, µM (top dose mostly 102 µM), usual class: inhibitors | G9a H3K9 monomethylation, AlphaScreen, 2 h; note: nearly all actives have a fitted effect of over 75% in size
Target sequence (Q96KQ7 913-1193 limits assumed): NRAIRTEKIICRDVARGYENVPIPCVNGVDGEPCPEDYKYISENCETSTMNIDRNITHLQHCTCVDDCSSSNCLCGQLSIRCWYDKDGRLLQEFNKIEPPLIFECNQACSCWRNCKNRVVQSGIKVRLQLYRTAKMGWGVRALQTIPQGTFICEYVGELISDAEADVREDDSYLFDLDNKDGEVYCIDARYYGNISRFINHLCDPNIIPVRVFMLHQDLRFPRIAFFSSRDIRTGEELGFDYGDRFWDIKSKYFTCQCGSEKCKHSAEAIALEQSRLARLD
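AlphaScreen detection with an anti-monomethyl H3K9 antibody quantified product after a 2 h room-temperature reaction containing 500 nM biotinylated H3K9 peptide, 20 µM SAM and 20 nM enzyme, which had been preincubated 15 min with compound.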
Hits are given with their value; - = inactive; ? = inconclusive; . = no result given; ! = a repeat was not active; [ ] = dose if it differs, or a comment. Calls come from the whole dose curve; as a rule, active = well fitted curve in the direction sought with a large enough effect; inconclusive = small, poorly fitted or top-dose-only effect, or another doubt; inactive = no such curve, though single readings can be large; an effect the other way counts as inactive or inconclusive.

SMILES	HP1b binding inh	L3MBTL1 block	BAZ2B block	JMJD2A Tudor	Sfp inh	G9a inh
CC(C)c1nnc(NC(=O)Cc2cccs2)s1	-	-	-	-	-	-
O=C(NCC1CCN(Cc2ccccc2Cl)CC1)Nc1ccccc1F	-	.	-	-	-	-
C/C(=N\Nc1ccc(Cl)c(C(=O)O)c1)c1ccc(Br)s1	?	.	?	28µM	-	35µM
CCN(CC)CCN1C(=O)C(=O)/C(=C(/O)c2cnn(-c3ccccc3)c2C)C1c1cccnc1 (configuration not stated)	-	.	-	-	-	-[12.7 µM]
O=C(O)CN1C(=O)/C(=C\c2cccc(OCc3ccccc3)c2)SC1=S	?	-[2.29 µM]	56.2µM	?	-	-[0.501 µM]
CCc1ccc(OCC(=O)Nc2ccc(Cl)c(-c3nc4ncccc4o3)c2)cc1	-	.	-	-	.	-
CC1C=CCC2C(=O)N(c3cccc(C(=O)NCCc4ccccc4)c3)C(=O)C12 (configuration not stated)	-	.	-	-	-	?
COc1cc(/C=C/C(=O)OC2CC3CCC2(C)C3(C)C)ccc1O (configuration not stated)	-	.	-	-	-	-
CN(C)S(=O)(=O)c1ccc(NC(=O)Cc2ccc(S(=O)(=O)N3CCOCC3)s2)cc1	-	?	?	-	-	56µM
Cc1ccc(NC(=O)CCc2nc3sc4c(c3c(=O)[nH]2)CCCC4)c(Br)c1	-	-	50µM	?	.	?
COc1cccc(/C=N/Nc2ccc([N+](=O)[O-])cn2)c1O	-	.	40µM	?	-	-
Cc1ccc(CNC(=O)Cn2c(=O)cc(-c3ccccc3)c3c(C)nn(C)c32)cc1	-	.	-	-	.	-
COc1cc(CNCc2ccc(OC)c(OC)c2OC)cc(OC)c1	-	.	50µM	2.5µM	-	?
Cc1c(C(=O)Nc2ccc(C(C)C)cc2)sc2nc[nH]c(=O)c12	-	.	-	-	.	-
C[N+]12CCCCC1C(COC(=O)c1ccc3c(c1)OCO3)CCC2 (configuration not stated)	?	.	?	20µM	-	?
O=C(NCC1CCCO1)C(c1ccc(F)cc1)N(CC1CCCO1)C(=O)c1ccc(-c2ccccc2)[nH]1 (configuration not stated)	-	-	40µM	-	-	.
CCN(CC)c1ccc(/C=N/N2CCN(Cc3ccccc3Cl)CC2)cc1	?	?	7.1µM	18µM	-	8.9µM
Cc1ccccc1Cn1c2ccccc2c2cnn(CC(=O)NCCCc3ccccc3)c(=O)c21	-	.	-	-	.	-
Cc1ccc(N2CCN(C(=S)c3ccc(N(C)C)cc3)CC2)cc1	?	?	12.6µM	31.6µM	20µM	5.01µM
CCCCCOc1ccc(CN2CCOCC2)cc1Cl	-	.	-	-	-	-[12.7 µM]
O=C(O)c1ccc(-n2c(/C=C/c3ccccc3)nc3ccccc3c2=O)cc1	-	.	-	-	-	-
COc1cc(C(=O)N2CCN(CCCc3ccccc3)CC2)cc(OC)c1OC	-	.	.	20µM	.	.
NC/C=C\C(=O)O	.	.	.	.	-	12.6µM!
CCc1ccc(NC(=O)c2ccc3c(c2)C(=O)N(Cc2ccco2)C3=O)cc1	-	?	?	?	40µM	50µM
CCOC(=O)c1c(NC(=S)Nc2ccccc2)sc2c1CCN(CC)C2	-	-	-	-	?	35µM
O=C1C(=O)N(C2CCN(C(=O)c3ccccc3Cl)CC2)CCN1Cc1ccc(F)cc1	-	.	-	-	.	-
CCCN(CCO)Cc1cccc(Cl)c1	?	-	?	3.5µM	-	?
CCOCCCNC(=O)c1[nH]c2cc(C)ccc2c1Sc1ccc(Cl)cc1	-	.	-	?	.	?
